The values below come from PubChem BioAssay.

Assay [1] is described as follows: polyglutamine-triggered caspase-3 activation inhibitors, cell-based (AID 1583). The following applies: polyglutamine-induced caspase-3 activation, cell assay; stronger effect = higher value;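 tested at 10 µM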.
Assay [2] can be described thus: suppressors of polyQ aggregation in yeast, 75Q-TubU reporter (AID 1593). The settings on record: Yeast 75Q polyglutamine aggregation reporter.
A short description of assay [3]: rescue of polyQ-huntingtin neuronal dysfunction in worms, whole organism, C. elegans mechanosensory neurons, N-terminal huntingtin (AID 1599). The settings on record: touch response, stronger effect = higher value.
The nature of assay [4]: inhibitors of mitochondrial cytochrome c release, biochemical, purified mitochondria (AID 1603).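 Also: mouse liver mitochondria challenged with calcium chloride; signal normalized to the plate average as 100%.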 The settings on record: stronger effect = lower value.
Assay [5] can be described thus: inhibitors of polyQ protein aggregation (AID 1604). The following applies: polyglutamine-induced protein aggregation inhibition assay; stronger effect = higher value; tested at 2.5 µM.
The nature of assay [6]: enhancers of glutamate uptake in motor neurons, MN-1 cell line (AID 1612).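 Also: tested at 1 µM final; 0% = mean of DMSO vehicle wells on each plate; positive means more glutamate uptake than control and negative means less.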 The following applies: MN-1 motor neuron cells, stronger effect = higher value.
A short description of assay [7]: suppressors of polyglutamine aggregation in yeast, 75Q-TubH (AID 1616). The settings on record: S. cerevisiae 75Q-TubH polyglutamine aggregation suppression; stronger effect = higher value.
Assay [8] is described as follows: hESC survival regulators, cell-based (AID 493140).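 Also: cells exposed to compounds for four days before counting.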 The following applies: human embryonic stem cell survival screen; stronger effect = higher value.
Assay [9] has as its system Hepatitis C virus NS3 helicase. The experiment in a line: HCV NS3 helicase inhibitors, primary screen, biochemical, fluorescence polarization, NIH Clinical Collection (AID 743270). The settings on record: NS3 helicase binding to Cy5-dT15 DNA, stronger effect = higher value, concentration not given here. A general note: In fluorescence polarisation assays a small probe gives low polarisation when free and higher when bound to something large.

Assay [10] deals with Single-stranded DNA-binding protein (Escherichia coli (strain K12)) (UniProt P0AGE0). The assay can be described thus: E. coli SSB displacement from DNA, counter-screen for HCV NS3 helicase inhibitor project, biochemical, fluorescence polarization, NIH Clinical Collection (AID 743271; in the data active = inhibition above about 28%). The following applies: stronger effect = higher value, concentration not given here. A general note: Counterscreens check selectivity or assay interference.

Assay [11] is described as follows: fluorescence interference in NS3h assay format, artefact control for HCV NS3 helicase inhibitor project, biochemical, NIH Clinical Collection (AID 743272).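 Also: HCV NS3 helicase with a Cy5 labelled single stranded DNA probe.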 The following applies: fluorescence interference counterscreen, stronger effect = lower value.
The nature of assay [12]: modulation of C. elegans fzo-1 (AID 1259413).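 Also: fzo-1 mutant C. elegans worms in liquid wells.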 The following applies: C. elegans fzo-1 modulator screen, mean read-out; stronger effect = higher value.
Assay [13] is described as follows: viability rescue of complex I mutant cybrids, primary screen, cell-based, galactose medium, ATP luminescence (AID 1645843;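 active = z-score of at least 1.8 in each of two replicates, scored against plate mean and spread of sample wells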;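 also: positive z means more ATP and so rescue of galactose-driven cybrid death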). The settings on record: complex I mutant cybrid cells, 72 h, stronger effect = higher value.
In another assay the test system is F380Y/beta1. The assay can be described thus: modulators of BK channel variants, profiling panel, selectivity assay, cell-based, U2OS BacMam, thallium flux, beta subunits (AID 1259406;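 active = thallium flux through the channel raised or lowered by more than 3 SD from vehicle-only wells, actives on both sides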;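 also: initial slope of Thallos dye fluorescence rise after thallium is added; log ratio against the mean of 0.3% DMSO vehicle wells on the same plate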). The settings on record: at 30 µM.
For the next assay, the system named is F380Y/beta4. The description is as above. The settings on record: at 30 µM.
Another assay deals with R275C/beta4. Described as above. The settings on record: at 30 µM.
For another assay, the system named is R275C/Slo1WT/beta2. The assay is described as above. The settings on record: at 30 µM.
The nature of assay [14]: Cy5 fluorescence interference with SSB-bound oligo, artefact control for HCV NS3 helicase inhibitor project, biochemical, NIH Clinical Collection, E. coli SSB (AID 743268).

“And” between values parts separate entries of the source, which are not always exact repeats. Identical values can stand only once. For part of these data: Potency and affinity values are given separately. The source made the active and inactive calls. Unless noted, no rule for the calls is given here.

`CCCCNC(=O)NS(=O)(=O)c1ccc(C)cc1`: the inhibition was -1.59% in assay [1], -5.91% (inactive) in assay [9] and 1.05% (inactive) in assay [10]. The same molecule gave a score in assay [2] of 1.02. Further, the rescue above control in assay [3] was -3.14. Moreover, the cytochrome c release ratio in [4] is 0.7. Further, the inhibition of aggregation in [5] amounted to 52.6%. In addition, the glutamate uptake change in assay [6] was -18.9%. The molecule further showed an aggregation suppression score in assay [7] of 0.871. Also, in assay [8], the survival was 25.3 (inactive). For the same molecule, in assay [11], the fluorescence ratio was 0.91 (inactive). Besides, the mean signal in assay [12] is 261 (inactive). For the same molecule, the z-score in assay [13] is 0.82 (inactive) and -0.58 (inactive) and 0.93 (inactive). The log fold change Tl+ flux in the assay on F380Y/beta1 was 0.0157 (inactive); in the assay on F380Y/beta4 it was 0.00157 (inactive); with R275C/beta4, -0.00534 (inactive); with R275C/Slo1WT/beta2, -0.00827 (inactive).
In the case of `CC(C)(C)NCC(O)c1cc(O)cc(O)c1` (configuration not stated), the inhibition in assay [1] was 10.1%; in assay [9], -2.27% (inactive); in assay [10] it was -3.53% (inactive). This molecule also yielded a score in [2] of 1.33. Further, the rescue above control in assay [3] is -7.82. Also, in assay [4], the cytochrome c release ratio came out at 1.15. The molecule also displayed an inhibition of aggregation in assay [5] of 47.9%. The glutamate uptake change in [6] came out at 22.8%. The aggregation suppression score in assay [7] stood at 1.5. In addition, the survival in [8] was 21.1 (inactive). The fluorescence ratio is 1.05 (inactive) in [14] and 1.04 (inactive) in assay [11]. Besides, the mean signal in [12] is 269 (inactive). The z-score in assay [13] was 0.355 (inactive) and 1.03 (inactive). Also, the log fold change Tl+ flux in the assay on F380Y/beta1 is -0.0587 (inactive); in the assay with F380Y/beta4, -0.0336 (inactive); in the assay on R275C/beta4, 0.00501 (inactive); in the assay on R275C/Slo1WT/beta2, -0.0142 (inactive).
As to `OCCN1CCN(CCCN2c3ccccc3Sc3ccc(Cl)cc32)CC1`, the values for the inhibition in [1], in assay [9] and in [10] were -20.9%, -2.27% (inactive) and 1.81% (inactive), respectively. This molecule also showed a score in assay [2] of 0.86. In addition, the cytochrome c release ratio in assay [4] amounted to 1.23. This molecule gave an inhibition of aggregation in assay [5] of 49%. The glutamate uptake change in assay [6] amounted to 5.53%. In assay [7], this molecule yielded an aggregation suppression score of 0.889. For the same molecule, the survival in assay [8] is 1.67 (inactive). Also, the results for the fluorescence ratio in assay [14] and in assay [11] were 1.01 (inactive) and 0.84 (inactive), respectively. For the same molecule, the mean signal in [12] was 256 (inactive). In [13], the z-score is -1.29 (inactive) and -1.32 (inactive). For the same molecule, the log fold change Tl+ flux in the assay with F380Y/beta1 was 0.097 (inactive); in the assay with F380Y/beta4, 0.284 (active); in the assay with R275C/beta4, 0.17 (active); with R275C/Slo1WT/beta2, -0.0801 (inactive).
Consider `CCOC(=O)[C@H](CCc1ccccc1)N[C@@H](C)C(=O)N1Cc2ccccc2C[C@H]1C(=O)O`, for which the inhibition in assay [1] is 20.2%; in [9] it was -8.64% (inactive); in [10] it was -0.48% (inactive). The molecule further returned a score in assay [2] of 1.04. The rescue above control in assay [3] came out at 4.28. Also, in assay [4], the cytochrome c release ratio came to 0.82. For the same molecule, the inhibition of aggregation in assay [5] was determined as 37.2%. The glutamate uptake change in [6] worked out at 3.41%. This molecule showed an aggregation suppression score in assay [7] of 1.35. Besides, the fluorescence ratio is 1.02 (inactive) in [14] and 1.04 (inactive) in [11]. Also, the mean signal in assay [12] is 206 (inactive). Besides, the z-score in [13] was 0.72 (inactive) and 0.435 (inactive). The log fold change Tl+ flux with F380Y/beta1 was -0.0839 (inactive); in the assay on F380Y/beta4 it was -0.00668 (inactive); with R275C/beta4 it was 0.0169 (inactive); with R275C/Slo1WT/beta2, 0.0209 (inactive).
For the molecule `Nc1nc(N)c2nc(-c3ccccc3)c(N)nc2n1`, the inhibition in assay [1] is 13.8%; in assay [9], 7.73% (inactive); in assay [10] it was 7.91% (inactive). The same molecule had a score in [2] of 1.58. The same molecule gave a rescue above control in assay [3] of 4.34. In addition, the cytochrome c release ratio in assay [4] is 0.47. In assay [5], the inhibition of aggregation was found to be 52.6%. In addition, in assay [6], the glutamate uptake change stood at 10.7%. This molecule registered an aggregation suppression score in assay [7] of 1.34. Further, the survival in assay [8] is 18.2 (inactive). In addition, the fluorescence ratio in [14] is 1.01 (inactive); in assay [11], 0.9 (inactive). Moreover, the mean signal in assay [12] was 245 (inactive). For the same molecule, the z-score in assay [13] is -0.725 (inactive) and 0.27 (inactive). The log fold change Tl+ flux in the assay on F380Y/beta1 is -0.0403 (inactive); in the assay on F380Y/beta4, -0.00497 (inactive); in the assay with R275C/beta4, -0.0731 (inactive); with R275C/Slo1WT/beta2 it was 0.0101 (inactive).

As usually defined, the inhibition is the relative decrease from the control value, in per cent.
